A3G deaminase = inhibitors of human APOBEC3G DNA deaminase; Q9HC16; recombinant A3G, ssDNA deamination FAM/TAMRA fluorescence; inhibition, % at 20 µM; 330,000 compounds, 0.28% hits; AID 493012;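 active = inhibition of at least 40% at 20 µM, with no more than 30% in the related APOBEC3A deaminase screen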;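 note: plate controls were DMSO wells with A3G for no effect and wells lacking A3G enzyme for full effect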
esBAF inh = blocks esBAF chromatin remodeling in mouse ES cells; Bmi1-luciferase knock-in reporter, 24 h; 100% = twice the neutral-well signal; reporter increase, % at 12.5 µM; 350,000 compounds, 2% hits; AID 602393; in the data active = activation above about 40%; inconclusive = no clear call, values can overlap the other calls;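 note: 0% = median of the plate's neutral control wells and 100% = double that signal; a rise in the Bmi1 reporter signal indicates esBAF inhibition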
Wnt bcat act = Wnt/beta-catenin pathway activation. activation, % at 9.35 µM. 300,000 compounds, 1.2% hits. Wnt/beta-catenin reporter cell assay, activator, plate reader; in the data active = activation above about 30%, passing the limit was not always enough; inconclusive = no clear call, values can overlap the other calls;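 note: 0% = neutral control wells and 100% = positive control wells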
MITF TRPM1 HTS = activators of MITF-driven TRPM1 promoter activity in SK-MEL-5 cells. activation, % at 12.5 µM. SK-MEL-5 TRPM1-promoter luciferase, 24 h; % of positive control, neutral wells = 0. 300,000 compounds, 0.75% hits. AID 588334;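 active = mean activation of at least 80% with every replicate also reaching 80%; inconclusive = mean reaches 80% but some replicate falls short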;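 note: 0% = neutral control wells and 100% = parthenolide positive control wells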
PHOSPHO1 inh = PHOSPHO1 (human) inhibition. recombinant PHOSPHO1, absorbance phosphatase assay. inhibition, % at 13.3 µM. 290,000 compounds, 1.1% hits; in the data active = inhibition above about 60%
Target sequence (Q8TCT1 whole entry, looked up): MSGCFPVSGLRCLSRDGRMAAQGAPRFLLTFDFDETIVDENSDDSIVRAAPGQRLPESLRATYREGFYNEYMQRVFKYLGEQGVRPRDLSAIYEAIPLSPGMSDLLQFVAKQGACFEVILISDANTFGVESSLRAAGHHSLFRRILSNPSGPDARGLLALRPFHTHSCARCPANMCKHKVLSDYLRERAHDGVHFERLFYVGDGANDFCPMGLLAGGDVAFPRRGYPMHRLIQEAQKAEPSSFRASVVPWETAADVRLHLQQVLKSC
APOBEC3A inh = human APOBEC3A DNA deaminase inhibition; P31941; recombinant A3A, FAM/TAMRA ssDNA deamination fluorescence; inhibition, % at 20 µM; 330,000 compounds, 0.41% hits;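 active = at least 40% inhibition at 20 µM here, with at most 30% in a related deaminase screen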;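 note: plate controls were A3A with DMSO for no effect and wells lacking A3A enzyme for full effect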
Target sequence (P31941 whole entry, looked up): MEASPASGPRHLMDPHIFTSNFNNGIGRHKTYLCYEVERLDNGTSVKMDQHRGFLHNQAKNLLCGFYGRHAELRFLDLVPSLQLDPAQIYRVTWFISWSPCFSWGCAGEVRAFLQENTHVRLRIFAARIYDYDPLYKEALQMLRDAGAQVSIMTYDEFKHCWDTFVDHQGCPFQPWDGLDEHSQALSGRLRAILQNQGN
Active calls of the source: *; ? = inconclusive; . = not tested or not shown. An excerpt weighted towards active compounds, which were near 3.6% of everything screened.

SMILES | A3G deaminase | esBAF inh | Wnt bcat act | MITF TRPM1 HTS | PHOSPHO1 inh | APOBEC3A inh
Cc1ccc(NC(=O)c2ccc(Cl)cc2Cl)cc1O | -4.6 | . | 47.8* | 54.8 | 41.6 | 4.3
O=C(OCC(=O)N1CCN(C(=O)c2ccco2)CC1)c1cc(-c2ccc(F)cc2)nc2ccccc12 | -0.8 | 1.2 | . | -2.6 | -5.4 | 0.5
CC(=O)c1cccc(NC(=S)NC(=O)c2cccc(C)c2)c1 | . | . | 28.6 | 108.5* | 3.2 | .
CCOc1ccc(OCCN2C(=O)c3ccccc3C2=O)cc1 | -4.9 | 62.9* | 2.4 | 75.5 | -0.6 | 4.4
C[C@@H]1CN([C@H](C)CO)C(=O)c2cc(NS(=O)(=O)c3ccc(F)cc3)ccc2O[C@@H](C)CCCCO[C@@H]1CN(C)C(=O)Cc1ccccc1 | . | -2.7 | . | . | . | .
Cc1ccc(S(=O)(=O)N(C)C[C@@H]2Oc3ccc(NC(=O)Nc4c(C)noc4C)cc3C(=O)N([C@@H](C)CO)C[C@H]2C)cc1 | . | 0.6 | . | . | . | .
O=C(CC(Nc1ccccc1Cl)C(=O)O)c1ccccc1 (stereo not given) | 4.0 | . | -2.3 | -3.0 | 11.9 | 3.2
Cc1ccc2[nH]c(C(=O)N3CCOCC3)cc2c1 | 0.6 | 5.4 | 5.1 | 0.2 | 22.9 | -2.9
COc1ccc(S(=O)(=O)N(C)C[C@@H]2OCCCC[C@@H](C)Oc3ccc(NS(=O)(=O)c4c(C)noc4C)cc3C(=O)N([C@H](C)CO)C[C@@H]2C)cc1 | . | -6.6 | . | . | . | .
CCC(=O)Nc1ccc2c(c1)C(=O)N(C)C[C@@H](OC)[C@@H](C)CN(C(=O)CC1CC1)[C@H](C)CO2 | . | 0.6 | . | . | . | .
CCC(=O)NNC(=O)CCC(=O)Nc1ccc(C)cc1C | -2.2 | 8.0 | -7.1 | 18.9 | 27.5 | -1.1
COc1ccccc1CNC(=O)C(=O)c1cn(CC(=O)N2CCCC2)c2ccccc12 | 1.0 | . | 0.9 | 16.1 | 61.6* | -0.5
c1ccc(-c2cc3nc(NCc4ccc5c(c4)OCO5)ccn3n2)cc1 | . | 52.4* | 2.1 | . | . | .
CCSc1nc2sc3c(c2c(=O)n1C1CCCCC1)CCN(C)C3 | . | 4.8 | . | 3.5 | 60.2* | .
O=C(NCC[C@H]1CC[C@H](NC(=O)c2cnccn2)[C@@H](CO)O1)Nc1ccc(F)cc1 | . | 14.8 | . | . | . | .
CC(C)CN1CCN(C(=O)CCc2nnc(Cc3c[nH]c4ccccc34)o2)[C@@H](C)C1=O | 0.0 | 16.9 | 3.7 | 16.7 | 65.8* | 0.8
CCOC(=O)c1c(C2COc3ccccc3O2)csc1NC(=O)c1ccco1 (stereo not given) | 37.7 | -1.2 | -1.8 | 11.3 | 86.0* | -4.8
C=CCNC(=S)NNc1nc2c(c(=O)[nH]1)C1(CCCC1)Cc1ccccc1-2 | 0.0 | . | 51.9* | -0.3 | 1.8 | -2.1
C[C@H]1CN([C@@H](C)CO)C(=O)Cc2cc(NS(=O)(=O)c3cccs3)ccc2O[C@H]1CN(C)C(=O)NC1CCCCC1 | . | 1.9 | . | . | . | .
C[C@@H]1CN([C@H](C)CO)S(=O)(=O)c2ccc(C3=CCCC3)cc2O[C@H]1CN(C)C(=O)c1ccc(F)cc1 | . | 0.6 | . | . | . | .
CCOC(=O)c1ccc(NC(=O)CCn2nnc3ccccc32)cc1 | -3.7 | 14.5 | . | 21.7 | -8.3 | -4.7
COc1ccc(CN(C)C[C@@H]2OCCCC[C@H](C)Oc3ccc(NC(=O)Cc4ccccc4)cc3C(=O)N([C@H](C)CO)C[C@@H]2C)cc1 | . | -5.1 | . | . | . | .
COc1ccc(-c2noc(C3CCCN(C(=O)c4cccc(F)c4)C3)n2)cc1 (stereo not given) | -5.9 | 7.5 | -1.9 | -8.5 | 39.1 | -2.0
CC1CCCC(C(=O)O)N1C(=O)CCS (stereo not given) | -1.2 | -6.4 | -0.9 | 10.4 | 62.2* | 1.3
C=CCn1c(SCc2nc3ccccc3[nH]2)nnc1-c1cccc(OC)c1 | -5.6 | 2.3 | . | -8.4 | 71.2* | 2.4
SMILES | A3G deaminase | esBAF inh | Wnt bcat act | MITF TRPM1 HTS | PHOSPHO1 inh | APOBEC3A inh
Cc1cccc(C2c3[nH]c4ccccc4c3CCN2C(=O)c2cc(C(C)C)nc(N)n2)n1 (stereo not given) | -4.7 | . | -1.2 | -24.9 | 68.4* | -2.1
Cc1ccccc1/C=N/NC(=O)c1sccc1C | -2.0 | . | 80.2* | 79.3 | 2.1 | 1.2
C[C@H]1CN([C@@H](C)CO)C(=O)c2cc(NC(=O)CCCN(C)C)ccc2O[C@@H]1CN(C)C(=O)Nc1cccc2ccccc12 | . | -1.9 | . | . | . | .
CCOC(=O)C1=C(CSc2nc(C)ccc2C#N)OC(N)=C(C#N)C1c1cccc(OC)c1OC (stereo not given) | 8.1 | 13.4 | . | -14.4 | 76.1* | -5.6
C/C=C/c1ccc([C@@H]2[C@@H](CO)N3CCCCN(S(=O)(=O)c4cccc(C)c4)C[C@H]23)cc1 | . | -3.2 | . | . | . | .
CCOC(=O)c1ccc(NC(=O)CC2SCCNC2=O)cc1 (stereo not given) | -8.0 | 22.4 | 40.5* | . | -11.6 | -2.7
C[C@H](NC(=O)C[C@@H]1C=C[C@@H](NC(=O)C2CCOCC2)[C@H](CO)O1)c1ccccc1 | . | -4.7 | . | . | . | .
CC1=CCC(C(=O)O)C(C(=O)Nc2ccc(-c3nc4ccc(C)cc4s3)cc2)C1 (stereo not given) | 4.3 | -19.7 | 58.3* | 13.5 | 35.8 | 19.4
Clc1ccc(-c2csc(Nc3ccccc3)[n+]2Cc2ccco2)c(Cl)c1 | . | . | 42.8* | 88.7* | -43.4 | .
O=C(NC(=S)Nn1cnnc1)c1ccccc1Cl | 3.0 | . | -0.6 | -12.1 | -19.0 | 0.9
C[C@@H](O)C#Cc1ccc2c(c1)O[C@H](CN(C)C(=O)c1ccccc1)[C@@H](C)CN([C@@H](C)CO)S2(=O)=O | . | 1.0 | . | . | . | .
Cc1ccc(-c2noc(CSc3nc(N)cc(N)n3)n2)cc1 | -2.7 | . | . | . | 3.3 | -1.1
COc1ccc(S(=O)(=O)Nc2cccc3c2O[C@@H](CN(C)Cc2ccccc2)[C@H](C)CN([C@H](C)CO)C3=O)cc1 | . | -0.9 | . | . | . | .
Cc1cc(C)c2nc(N3CCN(C(=O)c4cccs4)CC3)sc2c1 | -7.4 | . | 1.5 | 2.1 | . | -3.6
COCc1cc(C)nc(N2CCN(c3ccccc3)CC2)c1C#N | -8.1 | -2.7 | . | 10.2 | 1.0 | -1.4
CNC(=O)C[C@H]1CC[C@H]2[C@@H](COC[C@@H](O)CN2S(=O)(=O)c2ccc(Oc3ccccc3)cc2)O1 | . | -1.2 | . | . | . | .
CS(=O)(=O)Nc1ccc2c(c1)[C@@H]1C[C@H](CC(=O)N3CCCCC3)O[C@H](CO)[C@@H]1O2 | . | 0.8 | . | . | . | .
O=C(CN1C(=O)NC2(CCCCCC2)C1=O)c1ccc2c(c1)OCCO2 | -7.1 | 37.2 | 66.7* | . | -41.5 | -4.1
Cc1ccc(C2=NNC(C(O)C(O)C(O)CO)S2)cc1 (stereo not given) | -6.1 | . | . | 24.9 | 83.5* | -1.6
C[C@@H]1CN([C@H](C)CO)C(=O)c2ccccc2-c2ccccc2CO[C@H]1CN(C)C(=O)NC1CCCCC1 | . | 8.9 | . | . | . | .
CCC(=O)Nc1ccc(NC(=O)c2ccco2)c(OC)c1 | -1.4 | 23.2 | 41.3* | 56.6 | -31.2 | 3.6
COc1ccc(/C=C2/SC(c3ccc(C)cc3)=NC2=O)cc1OC | -5.1 | . | . | 6.8 | 73.7* | -6.7
O=C(Nc1ccc(N2CCOCC2)c(F)c1)c1cccs1 | -6.2 | 23.2 | ? | 110.1* | 38.3 | -1.6
Cc1ccc(C)c(OCc2cc(C(=O)N3CCNC(=O)C3)no2)c1 | -8.4 | 2.9 | 3.7 | 13.1 | 8.9 | -3.7
O=C(Nc1ccccc1[N+](=O)[O-])C1COc2ccccc2O1 (stereo not given) | -15.3 | 45.3* | 14.0 | 75.7 | 40.8 | -3.0

Screening data deposited in PubChem BioAssay by several laboratories.
